From PubChem BioAssay AID2289 (National Center for Advancing Translational Sciences (NCATS), 2010)
Several values for one entry are separate records, joined by “and”; a condition that tells them apart may be missing. Identical values can stand only once. Screen size: about 340,000 compounds; about 3,300 (0.97%) were called active. About 9% were inconclusive and are not listed. The call rests on the fitted dose curve; in most records, active means well fitted inhibition curve with a large enough effect; inconclusive means small, poorly fitted or top-dose-only effect, or effect the other way; inactive means flat fitted curve, though single readings scatter. This is one part of the list.

experiment: qHTS Assay for Modulators of miRNAs and/or Inhibitors of miR-21; conditions: HeLa miR-21-FLuc reporter, luciferase luminescence, 48 h; actives lower the signal; further: nearly all actives have a fitted effect of over 55% in size
Text: MLSCN Grant: 1 R21 NS059478-01 Assay Provider: Qihong Huang, The Wistar Institute NCGC Assay Overview: MicroRNAs (miRNAs) are endogenously encoded small (~20-25 nucleotides), nonprotein-coding RNAs that are involved in post-transcriptional repression of target messenger RNAs (mRNAs) (Le and Hannon, 2004). Estimated to be involved in the regulation of 30% of all protein-coding mRNAs (Filipowicz et al., 2008), miRNAs play a significant role in many biological processes including cellular differentiation and tissue development (Ghildiyal and Zamore, 2009).
NCGC Assay Protocol Summary: Reagents: HeLa cells stably expressing firefly luciferase (FLuc) under the control of a CMV promoter (upstream) and a miR-21 binding sequence directly downstream of the gene. These cells endogenously express miR-21. Control compounds used were compound C3 (provided by collaborator), N6-phenyladenosine (MP Biomedicals, 0215379625), and DMSO. Assay Summary: 6uL of HeLa miR-21-FLuc cells in assay buffer (DMEM, Invitrogen #21063-029; 10% FBS, HyClone #SH30071.03) were dispensed at 2000cells/well (3.3 x 10^5 cells/mL) into Greiner solid-white TC-treated 1536-well plates using a Multidrop Combi (Thermo Fisher Scientific). Plates were incubated for one hour at 37 degree Celsius, 95% humidity, 5% CO2. These assay plates were then treated with 23nL of compound or DMSO using a Kalypsys pin tool, which allows for delivery of a 24-point titration of each compound to the assay plate, with a final compound concentration ranging from approximately 40uM to 5pM. Assay plates were then incubated for 48 hours. After incubation, plates were allowed to come to RT for one hour prior to delivery of 3uL of 3X luciferase detection reagent. After a 15 minute incubation to allow for cell lysis, luciferase activity was measured using a ViewLux CCD imager (PerkinElmer), with an average exposure time of 2-12 seconds. Keywords: NIH Roadmap, MLPCN, MLSMR, qHTS, miR-21, microRNA, firefly luciferase, FLuc.
Potency means the concentration at half of the fitted maximal effect.

SMILES | Potency
Cc1nc2ccccc2nc(C)c1=NOCc1ccc(Cl)cc1Cl | 16.5 µM (active)
CCC(C)(C)c1ccc2c(c1)C(=O)c1ccccc1C2=O | 1.65 µM (active)
COc1cccc(C(=O)Nc2ccc3c(C)cc(=O)oc3c2)c1 | 0.329 µM (active)
CCc1c(C)sc(NC(=O)c2cccs2)c1C#N | 5.21 µM (active)
CCCNC(=O)c1cc(-c2ccco2)on1 | 3.69 µM (active)
O=C(NCCc1c[nH]c2ccccc12)c1cnc2sccn2c1=O | 3.29 µM (active)
N/C(=N\OC(=O)Cc1ccc(Cl)cc1)c1ccccn1 | 13.1 µM (active)
COCCNC(=O)c1cc2oc3ccccc3c2n1C | 14.7 µM (active)
N/C(=N\OC(=O)Cc1ccccc1)c1ccccc1Cl | 5.85 µM (active)
COc1ccccc1N1CCN(C(=O)c2nc(-c3ccc(C)cc3)n3c2CCCCC3)CC1 | 1.47 µM (active)
CC(C)c1ccc(NC(=O)COc2ccc(F)cc2C(=O)c2cnn(-c3ccccc3)c2)cc1 | 2.93 µM (active)
COc1ccccc1Nc1ncc2c(n1)CCN(CC(C)C)C2 | 6.56 µM (active)
Nc1cc(N)nc(SCCOc2ccccc2)n1 | 11.7 µM (active)
c1ccc2sc(-c3ccncc3)nc2c1 | 6.56 µM (active)
Cc1cc(SCCOc2ccccc2)nc(N)n1 | 16.5 µM (active)
COc1ccc(NC(=O)CSc2nc(SC)ns2)c(OC)c1 | 2.07 µM (active)
Cc1cc(C(=O)COC(=O)c2ccc(O)cc2)c(C)n1Cc1ccco1 | 1.85 µM (active)
Cc1ccc(N=c2sc(C)c(C)n2C)cc1 | 11.7 µM (active)
CC(C)CN1CCc2nc(Nc3ccc(F)cc3F)ncc2C1 | 7.36 µM (active)
COCC(=O)Nc1ccc(OCc2ccccc2)cc1 | 11.7 µM (active)
CCCc1cc(C(=O)Nc2cccc(Cl)c2C)no1 | 6.56 µM (active)
CN(C)Cc1c(-c2ccc(Cl)cc2)nc2ccccn12 | 6.56 µM (active)
Cc1ccc(NC(=S)c2ccccc2)cc1 | 4.14 µM (active)
Cc1cc(/C(N)=N/OC(=O)c2ccc(Cl)cc2)no1 | 1.47 µM (active)
Cc1nc(NC(=O)/C=C/c2ccccc2)sc1C(=O)N(C)C | 13.1 µM (active)
Cc1cccc(NC(=O)c2cc3ccccc3oc2=O)c1 | 0.329 µM (active)
Cc1ccc2oc(C(=O)Nc3nonc3C)c(C)c2c1 | 4.65 µM (active)

SMILES | Potency
N/C(=N\OC(=O)c1ccc2c(c1)OCO2)c1cccnc1 | 3.69 µM (active)
CN(C)c1ccc(CNc2nc(-c3ccco3)nn2S(C)(=O)=O)cc1 | 7.36 µM (active)
Fc1ccccc1-c1nc(-c2ccccc2)no1 | 1.17 µM (active)
Cc1ccc(NC(=O)c2sc3nc(N)c(C#N)cc3c2N)cc1 | 5.85 µM (active)
O=C(/C=C/c1ccc(F)cc1)NC(=S)N1CCN(c2ccccn2)CC1 | 13.1 µM (active)
CC(C)C1COC(c2cccc3ccccc23)=N1 (stereo not given) | 6.56 µM (active)
O=C(Nc1ccccc1O)c1cc2cc(Br)ccc2oc1=O | 0.521 µM (active)
COc1ccccc1C(=O)O/N=C(\N)c1ccccc1Cl | 3.29 µM (active)
CN1CCSc2ccc(C(=O)Nc3ccc(Cl)cc3)cc21 | 1.04 µM (active)
COc1cc(SC)ccc1C(=O)NCC1CCCCC1 | 10.4 µM (active)
Cc1ccnc(NC(=O)c2cc3ccccc3oc2=O)c1 | 0.414 µM (active)
CCCc1cc(C(=O)Nc2cc(C)ccc2O)no1 | 3.69 µM (active)
O=C(CNC(=O)c1ccccc1F)N/N=C/c1ccc2c(c1)OCO2 | 18.5 µM (active)
CCN(CC)S(=O)(=O)c1nnc(NC(=O)COc2ccc(Cl)cc2)s1 | 0.521 µM (active)
C[C@H](NS(=O)(=O)c1ccc(Cl)cc1)C(=O)OCC(=O)NC(=O)Nc1ccc2c(c1)OCCO2 | 13.1 µM (active)
C=CCn1c2ccccc2c(=O)c2cc(C#CC3(O)CCCCC3)ccc21 | 0.414 µM (active)
COc1ccc(Oc2nnc(C)c3ccccc23)cc1 | 4.14 µM (active)
CC(=O)Nc1nc2ccc(NC(=O)c3ccco3)cc2s1 | 10.4 µM (active)
COc1ccc(C(=O)NC(=S)NC2CCCCC2)cc1 | 7.36 µM (active)
O=C(O)c1cccc(NC(=S)N/N=C/c2ccccc2OCc2ccc(Br)cc2)c1 | 11.7 µM (active)
O=S(=O)(Nc1cccc(-c2ccc(N3CCCCCC3)nn2)c1)c1ccc(F)cc1 | 13.1 µM (active)
O=C(CCCn1c(=O)c2cccn2c2ccccc21)NCCc1ccc(Cl)cc1 | 1.47 µM (active)
COC(=O)Nc1ccc(OCc2ccccc2)cc1 | 5.21 µM (active)
CCCC(=O)Nc1cc2nn(-c3ccccc3)nc2cc1C | 0.369 µM (active)
Nc1nnnn1/N=C/c1ccc(N2CCCCC2)c([N+](=O)[O-])c1 | 16.5 µM (active)
Nc1c(Cl)cc2c(c1Oc1ccccc1)C(=O)c1ccccc1C2=O | 4.14 µM (active)
O=C(NC(=S)NC1CCCCCC1)c1cncc(Br)c1 | 9.27 µM (active)

SMILES | Potency
CSc1nc2ccc(NC(=O)c3c(F)cccc3F)cc2s1 | 7.36 µM (active)
CCOc1ccccc1CNC(=O)c1cccc(NC(=O)c2nsc3ccccc23)c1 | 3.29 µM (active)
c1cnc(SCCOc2cccc3ccccc23)nc1 | 3.29 µM (active)
CCn1nc(C)c(/C=N/NC(=O)Cc2ccc(Cl)cc2)c1C | 11.7 µM (active)
Cc1cc2c([nH]c3ccccc32)c2c1OC(C)(C)C=C2 | 3.69 µM (active)
Cc1ccccc1-c1nnc(-c2cccs2)o1 | 6.56 µM (active)
O=C(Nc1ccccc1)OCCOc1ccccc1 | 3.69 µM (active)
c1ccc(Cc2nnc3sc(-c4ccc5c(c4)OCCO5)nn23)cc1 | 14.7 µM (active)
CCOc1ccc(NC(=O)Cc2ccccc2)cc1 | 2.61 µM (active)
c1ccc2sc(Nc3nc4cc5c(cc4s3)OCO5)nc2c1 | 3.69 µM (active)
COc1ccc(-c2nc(C#N)c(NCC3CCCO3)o2)cc1OC (stereo not given) | 14.7 µM (active)
Cc1cn2c(=O)cc(COC(=O)c3cccc(NC(=O)COc4ccccc4Cl)c3)nc2s1 | 0.329 µM (active)
COc1n[nH]c(C(=O)Nc2nc3ccccc3s2)c1[N+](=O)[O-] | 6.56 µM (active)
Cc1ccc(OCc2cn3cccnc3n2)cc1 | 2.07 µM (active)
CCN=C1S/C(=C\c2sccc2C)C(=O)N1CC | 16.5 µM (active)
Cc1cc(N2CCN(C)CC2)nc2ccc(NC(=O)Nc3ccccc3)cc12 | 7.36 µM (active)
COc1cc(C(C)=O)ccc1Oc1ncnc2c1cnn2-c1ccc(F)cc1 | 4.14 µM (active)
C=CCc1c(C)nc2c(-c3ccccc3)cnn2c1N1CCOCC1 | 1.65 µM (active)
Cc1ccc(OCC(=O)Nc2cccc(C(=O)OCc3cc(=O)n4nc(C)sc4n3)c2)cc1 | 0.736 µM (active)
C/C(=N\Nc1nncc2ccccc12)c1ccc(C(C)(C)C)cc1 | 7.36 µM (active)
O=C(Cn1cccc1C(=O)c1ccccc1)NCc1ccccc1Cl | 11.7 µM (active)
CCOc1ncccc1C(=O)OCC(=O)c1cc(C)n(Cc2ccco2)c1C | 2.07 µM (active)
N=C1C(c2nc3ccccc3[nH]2)=C(O)CN1c1ccc(F)cc1 | 14.7 µM (active)
CCCCNC(=S)Nc1ccc(-c2nc3ccc(C)cc3s2)cc1 | 0.826 µM (active)
O=S(=O)(Nc1cccc(-c2ccc(N3CCCCCC3)nn2)c1)c1cccc(F)c1 | 9.27 µM (active)
Cc1nc2ccc(NC(=O)c3ccco3)cc2s1 | 7.36 µM (active)
COc1ccccc1C1N=C(c2ccccc2C)NO1 (stereo not given) | 7.36 µM (active)

SMILES | Potency
O=C(CSc1nnc2sc3ccccc3n12)c1ccco1 | 16.5 µM (active)
CC1CCCN(C(=O)c2cc3c(=O)n4ccccc4nc3s2)C1 (stereo not given) | 14.7 µM (active)
Cc1ccc(NC(=O)/C=C2\NC(=O)CS2)cc1 | 16.5 µM (active)
Nc1nnc(COc2ccc(Br)cc2Br)s1 | 5.21 µM (active)
CCOC(=O)c1oc2ccc(/C=N/O)c(Cl)c2c1C | 8.26 µM (active)
Nc1nc2ccc(NC(=O)c3ccco3)cc2s1 | 7.36 µM (active)
CC(C)c1ccc(NC(=O)Cn2ncc3ccccc32)cc1 | 7.36 µM (active)
CCC(=O)NC(=S)Nc1ccc(-c2nc3ccc(C)cc3s2)cc1 | 8.26 µM (active)
COc1ccccc1C(=O)Nc1ccc2c(c1)OCO2 | 9.27 µM (active)
COc1ccc(NC(=S)c2ccccc2)cc1 | 6.56 µM (active)
c1ccc(NCC2OCc3ccccc3CO2)cc1 | 4.65 µM (active)
Fc1ccc(-c2cc(-c3nc(-c4ccccc4)no3)[nH]n2)cc1 | 5.85 µM (active)
Cc1ccc(NC(=O)CCOc2ccccc2)cc1 | 5.85 µM (active) and 8.26 µM (active)
Cn1cccc1CC(=O)N/N=C/c1ccc(C(C)(C)C)cc1 | 10.4 µM (active)
COc1ccc(C(=O)NC(=S)Nc2ccccc2F)cc1 | 1.04 µM (active)
Cc1ccc(-n2nnc(-c3cccnc3Cl)n2)cc1 | 0.521 µM (active)
COc1ccc(O)c(/C=N/N2CCCCC2)c1 | 5.21 µM (active)
Cc1ccc(CC(=O)O/N=C(\N)c2ccccn2)cc1 | 4.14 µM (active)
O=C1/C(=C/c2ccccc2)CCCc2ccccc21 | 7.36 µM (active)
C/C(=N\Nc1nncc2ccccc12)c1ccc(OCC(=O)N(C)C)cc1 | 4.65 µM (active)
Nc1nc2ccc(-c3nc4ccccc4o3)cc2s1 | 0.927 µM (active)
Cc1nc(-c2nc(-c3c(C(=O)NN)noc3C)cs2)cs1 | 4.14 µM (active)
O=C(Nc1ccc(Cl)cc1)OCc1ccccn1 | 5.85 µM (active)
CN(C)c1ccc(/C=N/N=C/c2ccccc2O)cc1 | 2.61 µM (active)
